Screening results as filed in PubChem.
Rows were chosen to be rich in hits. Some 1.8% of all compounds tested hit in one or more screens of this group.
NALP1 yeast inh = NALP1 inhibition. hit rate 0.61% among 280,000. S. cerevisiae NALP1/ASC/caspase-1 growth, X-gal OD620, 72 h. inhibition, % at 10 µM; in the data active = inhibition mostly above about 24%, no sharp cut-off; inactive = mostly below about 32%
PolyA inhibitor = blocks polyadenylation in yeast reporter cells | activity score, % at 12 µM | hit rate 0.02% among 300,000 | AID 1875 | S. cerevisiae SKY197-pL101 polyadenylation reporter, beta-gal luminescence; efflux-impaired pdr1/pdr3 knockout yeast; score 100 = 6 SD above DMSO;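 active = lowest replicate activity score at least 50, where 100 means six control SD above control mean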;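 note: yeast exposed to compound for 9 h at 30 °C; higher score means more reporter readthrough which indicates perturbed polyadenylation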
Mot1-301 SUMO = inhibitors of SUMOylation pathway: yeast Mot1-301 growth rescue. S. cerevisiae Mot1-301 growth rescue, ATP luminescence, 38.5C; percent above DMSO median, 100 means doubled. growth rescue, % at 18.8 µM. hit rate 1% among 320,000;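 active = every valid replicate shows activation above 250% relative to neutral control wells; inactive = the rest, any valid replicate at or below 250%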;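 note: OY570 slx delta 5 strain wells were the positive control but not used for scaling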
NLRP3 yeast inh = NALP3 inhibition in yeast. Yeast reconstituted NLRP3/ASC/caspase-1, beta-gal luminescence, 24 h. inhibition, % at 10 µM. hit rate 0.39% among 330,000;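 active = inhibition of 50% or more; inactive = inhibition below 50%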;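 note: plate controls were induced DMSO wells for no effect and uninduced yeast grown without galactose for full effect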
NALP3 confirm = NALP3 inhibition confirmation in yeast | shares compounds with NLRP3 yeast inh | yeast expressing human NALP3, luminescence | inhibition, % at 10 µM | hit rate 81% among 1,300; in the data active = inhibition above about 48%
Casp1-ASC yeast = counter-screen for NALP3 inhibitors: yeast caspase-1-ASC. shares compounds with NLRP3 yeast inh. yeast expressing Caspase-1-ASC, luminescence counter screen. inhibition, % at 10 µM. hit rate 66% among 1,000. AID 488784
NALP3 yeast rt = confirmation retest of NALP3 inhibitors in yeast | shares compounds with NLRP3 yeast inh | yeast expressing human NALP3, luminescence read-out | inhibition, % at 10 µM | hit rate 53% among 1,000
* = called active by the depositor; x = no result given. Cut-off read from the data, not from the text of the source, unless noted: active = inhibition above about 50%; inactive = the rest.

SMILES	NALP1 yeast inh	PolyA inhibitor	Mot1-301 SUMO	NLRP3 yeast inh	NALP3 confirm	Casp1-ASC yeast	NALP3 yeast rt
CSCc1cc(N(C)c2ccccc2)nc(-c2ccccn2)n1	-3	-8	162	67*	71*	74*	81*
N#CCCN(C(=O)COC(=O)CNC(=O)c1ccc(-c2ccccc2)cc1)c1ccc(F)cc1	x	-3	6	-9	x	x	x
FC(F)(F)c1cc(-c2ccccc2)nc(NCc2cccnc2)n1	10	8	31	54*	24	x	x
COc1ccc(-c2cc(=O)c3ccccc3s2)cc1	5	-25	-11	66*	66*	54*	66*
N#C/C(=C\c1cccc(Br)c1)C(=O)N1CCCCC1	26	-19	10	60*	58*	68*	50*
Nc1nnc(N2CCc3ccccc32)s1	14	26	0	15	x	x	x
Cc1ccc(SCCNC(=S)Nc2cc(C)cc(C)c2)cc1	15	-5	25	55*	61*	50*	38
CC(=O)C1=C(C)OC(N)=C(C#N)C1c1cccc2ccccc12 (stereo unspecified)	-5	-11	-9	6	x	x	x
CCCCN(CC)CCNc1c(N2CCN(C(=O)OCC)CC2)c(=O)c1=O	16	25	-3	12	x	x	x
CN=C1S/C(=C\c2ccc(O)c(Br)c2)C(=O)N1C	20	-18	-26	68*	84*	78*	72*
S=C(Nc1ccccc1Cl)N1CCCCCC1	-3	6	5	-1	x	x	x
O=C(N/N=C/c1cc(Br)ccc1O)c1ccncc1	0	1	4	19	x	x	x
O=C(Nc1nnc(-c2ccc(F)cc2)o1)c1ccc(S(=O)(=O)N2CCOCC2)cc1	5	8	0	-2	x	x	x
COc1ccc(-n2cnc3cc(NC(=O)c4ccco4)ccc32)cc1	-7	7	-28	58*	80*	62*	70*
O=C(c1cc(-c2cccc(Cl)c2)on1)N1CCCC1	26	-1	-3	59*	77*	76*	64*
O=C(Nc1cnc2ccccc2c1)c1ccco1	1	1	15	52*	38	41	42
O=[N+]([O-])c1ccc(C2CN=C(Nc3ccccc3)S2)cc1 (stereo unspecified)	2	1	2	26	x	x	x
Cc1cc(C(=O)NCCN2CCN(c3cccc(Cl)c3)CC2)n(-c2ccccc2)n1	16	x	114	16	x	x	x
Cc1nc2ccc(NC(=O)c3cccs3)cc2s1	-4	-18	2	65*	77*	62*	71*
CCOC(=O)c1c(C)[nH]c(C=Nc2ccccc2)c1O	-2	4	x	6	x	x	x
CC(C)(C)C(=O)Nc1nnc(SCC(=O)Nc2ccc3c(c2)OCO3)s1	21	6	-9	14	x	x	x
Cc1[nH]c2c(C)cccc2c1CCNC(=O)C1CCCCC1C(=O)OCC(F)(F)F (stereo unspecified)	6	2	-11	72*	-7	x	x
c1nc(C2CCCCC2)cc2cc3c(cc12)OCO3	x	x	107	51*	54*	x	x
Cc1ccccc1C(=O)NCC(=O)NNC(=S)NC(=O)c1ccccc1C	16	8	-4	20	x	x	x
CN(C)/N=C/C=C1\CC/C(=C\c2ccc(F)c(F)c2)C1=O	x	4	-6	15	x	x	x
SMILES	NALP1 yeast inh	PolyA inhibitor	Mot1-301 SUMO	NLRP3 yeast inh	NALP3 confirm	Casp1-ASC yeast	NALP3 yeast rt
CCCCCC(=O)N1CCN(CCN=CC2=C(O)CC(c3ccc(OC)c(OC)c3)CC2=O)CC1 (stereo unspecified)	5	-6	-16	58*	66*	43	37
O=C(NNC(=O)C1CCN(S(=O)(=O)c2ccc(Cl)cc2)CC1)c1ccccc1O	x	12	25	7	x	x	x
CCCCCCCCn1cc(C(C)=O)c(=O)[nH]c1=O	6	32	-13	0	x	x	x
O=S(=O)(NC1CC2CCC1C2)c1ccc(Br)s1 (stereo unspecified)	0	-53	450*	50*	63*	59*	40
Cn1c(=S)[nH]c2c(c1=O)C(C)(C)Cc1ccccc1-2	0	-29	-16	x	x	x	x
CC(=O)OCC(=O)[C@H]1CC[C@H]2[C@@H]3CC=C4C[C@@H](O)CC[C@]4(C)[C@H]3CC[C@]12C	51	-3	49	65*	77*	56*	48
COC(=O)C1CCCCN1C(=O)c1cc(COc2cccc3cccnc23)on1 (stereo unspecified)	11	-13	-28	12	x	x	x
CC(=O)NC1=C(NC2CCS(=O)(=O)C2)C(=O)c2ccccc2C1=O (stereo unspecified)	40	1	-10	1	x	x	x
CCC1CCCCN1CCNS(=O)(=O)c1ccc2c(c1)oc(=O)n2C (stereo unspecified)	25	3	-21	7	x	x	x
O=c1c2ccccc2nc2c3ccccc3cnn12	1	24	1	56*	63*	55*	66*
c1ccc(OCc2nnnn2-c2ccccc2)cc1	-25	-3	176	-105	-66	-20	-36
COC(=O)Nc1ccc(S(=O)(=O)N2CCCC(C(=O)NC3CCCCC3)C2)cc1 (stereo unspecified)	14	1	-6	-1	x	x	x
O=C(CCC(=O)N1CCN(C(=O)c2ccco2)CC1)c1ccc(F)cc1	-7	16	-7	7	x	x	x
O=C(O)c1cc(NN=Nc2cccc([N+](=O)[O-])c2)cc([N+](=O)[O-])c1	-4	-2	79	9	x	x	x
O=C(C[n+]1ccccc1)N/N=C/c1cc(Br)ccc1O	-8	-9	-19	64*	66*	51*	66*
Cc1cccc(N2CCN(C(=O)CN3C(=O)NC(C)(C4CC4)C3=O)CC2)c1C (stereo unspecified)	x	x	x	21	x	x	x
Cc1ccc(C2=NCCn3c2c2ccc([N+](=O)[O-])cc2[n+]3[O-])cc1	x	9	-9	24	x	x	x
N#CC(=C1N=c2ccccc2=N1)c1c(O)[nH]c2ccccc12	40	x	x	x	x	x	x
COc1ccc(C(=O)NC(=S)NNC(=O)c2ccc(C)cc2)cc1	x	1	-16	54*	66*	55*	60*
Cc1ccsc1C(=O)N1CCN(S(=O)(=O)c2cccs2)CC1	-18	-6	-15	1	x	x	x
NCCc1nnc(SCc2ccccc2F)o1	16	-7	-3	63*	74*	68*	70*
Cc1ccc(C)c(NC(=O)CCN2CCC(C)CC2)c1	7	-15	-27	8	x	x	x
CCCCCCCCCCCCCCCC[n+]1cccc2ccccc21	98*	x	-47	73*	12	x	x
Cc1nnc2sc(COc3ccccc3)nn2c1=O	-14	15	120	17	x	x	x
